Experimental data published in the supplement of paper PMC11417369.
Whole data set: some 25,000 sequences, median “ln(normalized median fluorescence intensity)” near 9.3, cut for the highest 2% near 10. The entries come from a sample that favours the highest values as a whole.

These sequences were tested on PF3D7_0420300 AP2 domain 1 (GST-tagged) (assay: gcPBM binding intensity (ln(normalized median fluorescence intensity)); higher = stronger DNA binding).
Method in brief: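 Probes on an Agilent 4 × 180k array were primer-extended, double-stranded and 36 bp long, taken from intergenic genomic regions, with negative controls added. GST-tagged P. falciparum DNA-binding domains from E. coli, about 25 μg on average, were applied to the array for 1 h in 1× PBS containing 1% milk, 0.2 mg/ml BSA, 0.5% salmon testes DNA and 0.03% Triton X-100. Binding intensity, obtained after Alexa488 anti-GST antibody detection and a 488 nm scan, is the highest Masliner-normalised natural-log median intensity across replicate spots of either probe orientation.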

Question: How did the “gcPBM binding intensity (ln)” value turn out when “TATAAATATAAATACACACACATATATATTATATAT [CACACA_site4496]” was run?
Answer: 9.85

Question: For “TCACCATATAAACGTGCACACTACAAAAATATATAA [CACACA_site5413]”, which “gcPBM binding intensity (ln)” value is on record?
Answer: 9.26

Question: For “CATATACAGAAACACACACACACATAAATAAATATA [CACACA_site1343]”, which “gcPBM binding intensity (ln)” value is on record?
Answer: 10.3

Question: For “GCCAAAAGGATATGCACACACACACCCATATATATA [CACACA_site2198]”, which “gcPBM binding intensity (ln)” value is on record?
Answer: 10.2

Question: With “AACTTTTAGAAGAACACACACATATAGATTATGACC [CACACA_site6256]” as the sequence, how does the “gcPBM binding intensity (ln)” value read?
Answer: 9.86

Question: Which “gcPBM binding intensity (ln)” value does the source give for “CCTAAATAATATCTATCACACACGCATATATACATA [CACACA_site8838]” here?
Answer: 9.56

Question: For “TATATAAAAAATTCAATACACACCATATATAAATAT [CACACA_site3987]”, which “gcPBM binding intensity (ln)” value is on record?
Answer: 9.66

Question: With “TTTTTAATAACACTTTTGAAAAATAAAATAAAATAA [CACACA_negctrl_site821]” as the sequence, how does the “gcPBM binding intensity (ln)” value read?
Answer: 8.8

Question: For “CAAATACATGGACACACACACATATACAGATATATA [CACACA_site5854]”, which “gcPBM binding intensity (ln)” value is on record?
Answer: 10

Question: How did the “gcPBM binding intensity (ln)” value turn out when “CATACACGCGGACACACACACACACGCATATATAAC [CACACA_site6427]” was run?
Answer: 10.4

Question: “TATACATACATACATACACACACACCGATATATATA [CACACA_site7896]” was tested. Which “gcPBM binding intensity (ln)” value did it give?
Answer: 10.1

Question: How did the “gcPBM binding intensity (ln)” value turn out when “TTTATTAAACTTGACACACACACACCCACATATATA [CACACA_site760]” was run?
Answer: 10.2

Question: How did the “gcPBM binding intensity (ln)” value turn out when “CATATATACACATACACACACACACGGACACGCACA [CACACA_site6910]” was run?
Answer: 10.2

Question: With “CTTGTATATAAACACACACACACTTTCTTTTTTTAA [CACACA_site8602]” as the sequence, how does the “gcPBM binding intensity (ln)” value read?
Answer: 9.91

Question: How did the “gcPBM binding intensity (ln)” value turn out when “AATATTTCTATATGAACATGCAATGTATCTTTTTAT [TGCATGCA_site738]” was run?
Answer: 9.13

Question: Which “gcPBM binding intensity (ln)” value does the source give for “TGTGGGAATAACCACACACACACACCCATATATATA [CACACA_site5876]” here?
Answer: 10.1

Question: How did the “gcPBM binding intensity (ln)” value turn out when “TATTTTAATTTTTGTTGTACGCAAATGTGAGGGCAT [XGTACX_site4663]” was run?
Answer: 9.17

Question: “TTAATACCCGGACACACACACACAAAATAAAATACA [CACACA_site4296]” was tested. Which “gcPBM binding intensity (ln)” value did it give?
Answer: 10.2

Question: How did the “gcPBM binding intensity (ln)” value turn out when “GTATTCTACAGACACATACACACATATATATATATA [CACACA_site3427]” was run?
Answer: 9.7

Question: “TATACATACATACATACACACACACCGATATATACA [CACACA_site8184]” was tested. Which “gcPBM binding intensity (ln)” value did it give?
Answer: 10.2

Question: “TATCCATATTTGTTCACACACACACCCATTTATATA [CACACA_site3571]” was tested. Which “gcPBM binding intensity (ln)” value did it give?
Answer: 10.2

Question: With “TATAAAATACTGTATCGATGGGGGAGGGCGCAGGGG [TGCATGCA_negctrl_site250]” as the sequence, how does the “gcPBM binding intensity (ln)” value read?
Answer: 11

Question: “AATACCCAAGGACACACACACACATATATATATATA [CACACA_site8345]” was tested. Which “gcPBM binding intensity (ln)” value did it give?
Answer: 10.2

Question: Which “gcPBM binding intensity (ln)” value does the source give for “TTTCTATTTCCTTCACATCTTTTCATCTTTTTTTTT [CACACA_negctrl_site1110]” here?
Answer: 9.71

Question: With “TACATGCAAAAAATTCCACACACACCCCCACATATA [CACACA_site8329]” as the sequence, how does the “gcPBM binding intensity (ln)” value read?
Answer: 10.2

Question: With “AAAAAAAAAAAACACACACACACACCGAAATATATA [CACACA_site4261]” as the sequence, how does the “gcPBM binding intensity (ln)” value read?
Answer: 10.2

Question: How did the “gcPBM binding intensity (ln)” value turn out when “AAATATATATATAGTACATGCAGTAGATAATTTAAT [TGCATGCA_site299]” was run?
Answer: 9.51

Question: With “AAGTGCATATTATTCACACATAATAATTGTATACCT [CACACA_site5965]” as the sequence, how does the “gcPBM binding intensity (ln)” value read?
Answer: 9.34

Question: How did the “gcPBM binding intensity (ln)” value turn out when “TTTTTTTTTTTTTTTGCACACACCATATTTATAGAA [CACACA_site3310]” was run?
Answer: 9.46

Question: How did the “gcPBM binding intensity (ln)” value turn out when “ATAAAAATAAAATGGACACACATATATACATATTTG [CACACA_site3277]” was run?
Answer: 9.68

Question: With “TGCAAAAAATTCCACACACACACACCCATATAAATA [CACACA_site1230]” as the sequence, how does the “gcPBM binding intensity (ln)” value read?
Answer: 10

Question: For “AAATGAAAGAACAGCACACATATATATTATATATAA [CACACA_site2002]”, which “gcPBM binding intensity (ln)” value is on record?
Answer: 9.63

Question: For “GTATAATAGAAACACACACACACACCCAAAAAAAAA [CACACA_site2010]”, which “gcPBM binding intensity (ln)” value is on record?
Answer: 10.3

Question: How did the “gcPBM binding intensity (ln)” value turn out when “TAATTTTTGAAACACACACACATATATATATATATA [CACACA_site94]” was run?
Answer: 9.71

Question: How did the “gcPBM binding intensity (ln)” value turn out when “TTTAACAACTATTTCTGTACACATTTTTATATAATT [XGTACX_site4917]” was run?
Answer: 9.47

Question: “CAATCAAAGAAACACACACACACCTAAACATAAAAG [CACACA_site2756]” was tested. Which “gcPBM binding intensity (ln)” value did it give?
Answer: 10.2

Question: For “ACAAAATATACAAAATGTACAAAATTTACAAAATAT [XGTACX_site6466]”, which “gcPBM binding intensity (ln)” value is on record?
Answer: 9.43

Question: With “TTTTACAAATATTACTGTACACATTTTCATATAATT [XGTACX_site17]” as the sequence, how does the “gcPBM binding intensity (ln)” value read?
Answer: 9.49

Question: “CGCAACACTATTTGGGTGCTCTTCAAAAAAAAAAAA [GTGCAC_site9598]” was tested. Which “gcPBM binding intensity (ln)” value did it give?
Answer: 8.56

Question: How did the “gcPBM binding intensity (ln)” value turn out when “GGAGCACCCAGACACACACACACATATATATATATA [CACACA_site336]” was run?
Answer: 10.1

Question: With “TATTTATAATTATAATAATATATATATATATATATA [TGCATGCA_negctrl_site173]” as the sequence, how does the “gcPBM binding intensity (ln)” value read?
Answer: 8.83

Question: Which “gcPBM binding intensity (ln)” value does the source give for “ATGGGTATATTTCCACGTACAAAAAATCCGAATTGC [XGTACX_site1490]” here?
Answer: 9.23

Question: Which “gcPBM binding intensity (ln)” value does the source give for “TACATAAATTAAAACACACACACACTAATAAAAAAA [CACACA_site8712]” here?
Answer: 10.1

Question: With “TACTTACCAAAATACACACACACACCCAATATATAA [CACACA_site1871]” as the sequence, how does the “gcPBM binding intensity (ln)” value read?
Answer: 10.1

Question: “CATAATAATAGAAACACACACACATAGACATATATA [CACACA_site1308]” was tested. Which “gcPBM binding intensity (ln)” value did it give?
Answer: 10.2
